# Laboratory results from PubChem BioAssay (NCI).
# This is part of a sample that, as a whole, favours compounds with a hit. Of some 83,000 tested, about 20% had one in any assay.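 Plates (96-well) were seeded with cells, treated with compound at one concentration, and incubated for 48 hours before percent growth was determined.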 A number with no mark means an inactive call. The source made the active and inactive calls. How the source made its calls: active means growth percent below 10; inactive means the rest.
# System: HL-60(TB) leukemia
# Experiment: NCI-60 one-dose screen, 48 h (100 = growth as untreated, 0 = no growth, -100 = all killed)
# Settings: 10 µM unless noted
row,SMILES,growth
1,COc1ccc(-n2c(SCc3cc(OC)c(OC)c(OC)c3)nc3ccc(C)cc3c2=O)c(OC)c1,-44.3% (active)
2,CC(=O)OC[C@]12CC[C@@H](/C(C)=N/O)[C@@H]1[C@H]1CC[C@@H]3[C@@]4(C)CCCNC(C)(C)[C@@H]4CC[C@@]3(C)[C@]1(C)CC2,37.7%
3,Cc1ccc(C2SCC(=O)N2NC(=O)c2[nH]c3ccc(F)cc3c2-c2ccccc2)cc1 (stereo not given),78.6%
4,Cc1nc2cc(-c3nn(C(C)C)c4ncnc(N)c34)ccc2o1,5.12% (active)
5,Cc1cc(Nc2nc(-c3ccncc3)nc3ccccc23)n[nH]1,49.1%
6,N=C(N)N=Nc1ccc(NN=C(N)N)c2ccccc12,113%
7,CN1CCN(c2ccc(-c3cnc4c(-c5csc6ccccc56)cnn4c3)cc2)CC1,9.53% (active)
8,COc1ccc(-c2cn3c(ccc4ccccc43)n2)cc1,109%
9,COc1cc2cc(OC(C)=O)c3cc4c(cc3c2c(OC)c1OC)OCO4,96.6%
10,CCN(CC)CCO/N=C1\CC(c2ccc(OC)c(OC)c2)Oc2ccccc21 (stereo not given),78.4%
11,C/C=C(\C)C(=O)NC1=CC[C@@]2(C)C(=CCC3C2CC[C@@]2(C)C3CC[C@@H]2C(C)N(C)C)C1=O (stereo not given in full),8.53% (active)
12,CCCCCCCCCCCCCCCC[N+]1(CC)CCCC1,-69.9% (active)
13,CC1OC(C(=O)N2CCN(CCO)CC2)CC1COC1CCCCC1 (stereo not given),98.3% [50 µM]
14,COc1ccc(Cl)cc1NC(=O)c1cc2c(n1C)-c1nc(NC(=O)C(C)(C)C)sc1CC2,82.7%
15,O=C1/C(=C\c2ccc(F)cc2)CN(C(=O)c2ccc([N+](=O)[O-])cc2)C/C1=C\c1ccc(F)cc1,65.1%
16,Cc1nc2ccccc2c(/C=C/c2ccc(Cl)cc2)c1C(=O)/C=C/c1ccccc1,5.7% (active)
17,c1ccc(Nc2cc(-c3cccnc3)[nH]n2)cc1,89.3%
18,CCN(CC)CC(C)Nc1ccc([N+](=O)[O-])c2sc3ccccc3c(=O)c12 (stereo not given),-26.2% (active)
19,C/C=C(\C)C(C(=O)NC1CCCCC1)N(C(=O)C1CCc2cc(F)ccc2O1)c1ccc([N+](=O)[O-])cc1 (stereo not given),82.4%
20,COc1ccccc1/C=N/NC1=NC2C(N1)N(C)C(=O)N2C (stereo not given),107%

row,SMILES,growth
1,COc1cc(C2c3cc4c(cc3C(OC(=O)C[n+]3ccccc3)C3COC(=O)C23)OCO4)cc(OC)c1OC (stereo not given),-32.5% (active)
2,Cn1cc(-c2ccc3nc(-c4ccc(CC(=O)Nc5cc(C(C)(C)C)no5)cc4)cnc3c2)cn1,18.5% [30 µM]
3,NC(=O)c1ncn(C2OC(CO)C(O)C2O)n1 (stereo not given),83.1%
4,CCOC(=O)c1ccc(NC(=O)CSC(N)=O)cc1,93.2%
5,N=C(N)c1ccc(-c2ccc(-c3cccs3)s2)cc1,-46.6% (active)
6,Oc1ccc(CNNc2ccnc3c(O)cccc23)c2cccnc12,-7.85% (active)
7,NC1(CO)COC(c2ccccc2)OC1 (stereo not given),89.2%
8,CN(C)c1ccc(/C=C\c2cccc[n+]2C)cc1,27.2%
9,COc1ccc(O)c(-c2cc(-c3ccccc3)c(C#N)c(=O)[nH]2)c1,112%
10,O=C(Cc1ccc(/C=C/C(=O)c2ncc[nH]2)cc1)Nc1ccc(S(F)(F)(F)(F)F)cc1,42.1%
11,NCCOc1ncccc1/C=C1\C2C=CC=CC2C2C=CC(F)=CC12 (stereo not given),-24.3% (active)
12,CCOC(=O)c1c(C(=O)c2cn(C)c3ccc(Br)cc23)c(-c2cn(C)c3ccc(Br)cc23)n(NC(=O)OC(C)(C)C)c1C,100% [100 µM]
13,Cc1ccc2[nH]cc(-c3nc(-c4cn(C)c5ncccc45)cs3)c2c1,63.7%
14,O=C1CCC/C=C\C[C@H]2C=CC(=O)/C2=C/C[C@H](C/C=C\CC(F)(F)F)O1,-16.6% (active)
15,O=c1ccn(C2OC(CO)C(O)C2F)c(=O)[nH]1 (stereo not given),130%
16,C[N+]1=C(/C=C/c2ccc(I)cc2)C(C)(C)c2ccccc21,39.4%
17,CCOc1cc(F)c([N+](=O)[O-])cc1[N+](=O)[O-],-12.6% (active)
18,O=C(Nc1ccncc1)C(=O)c1cn(S(=O)(=O)c2ccc(Oc3ccccc3)cc2)c2ccccc12,70.5%
19,CCOC(=O)c1nn(C2CCCCO2)c2ccc(NC(=O)CSc3nc4ccccc4c(=O)[nH]3)cc12 (stereo not given),118%
20,COc1cc(-c2cc(-c3cc(OC)c(OC)c(OC)c3)nc3nc(N)[nH]c(=O)c23)ccc1Oc1ccnc2cc(Cl)ccc12,11.4%
